In all, about 310,000 compounds went through this assay and about 14,000 (4.5%) showed an effect of 50% or more. Effects have a minus sign here. This is one part of a sample in which strong results are shown more often than they occur.
target: human ether-à-go-go-related gene (hERG) potassium channel (human, UniProt Q12809); test: primary screen, population patch clamp on CHO cells stably expressing hERG; higher = less effect of the substance
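Also: peak tail current of the secondary pulse compared with the same well before compound.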

Sequence of human ether-à-go-go-related gene (hERG) potassium channel (Q12809 whole entry, looked up): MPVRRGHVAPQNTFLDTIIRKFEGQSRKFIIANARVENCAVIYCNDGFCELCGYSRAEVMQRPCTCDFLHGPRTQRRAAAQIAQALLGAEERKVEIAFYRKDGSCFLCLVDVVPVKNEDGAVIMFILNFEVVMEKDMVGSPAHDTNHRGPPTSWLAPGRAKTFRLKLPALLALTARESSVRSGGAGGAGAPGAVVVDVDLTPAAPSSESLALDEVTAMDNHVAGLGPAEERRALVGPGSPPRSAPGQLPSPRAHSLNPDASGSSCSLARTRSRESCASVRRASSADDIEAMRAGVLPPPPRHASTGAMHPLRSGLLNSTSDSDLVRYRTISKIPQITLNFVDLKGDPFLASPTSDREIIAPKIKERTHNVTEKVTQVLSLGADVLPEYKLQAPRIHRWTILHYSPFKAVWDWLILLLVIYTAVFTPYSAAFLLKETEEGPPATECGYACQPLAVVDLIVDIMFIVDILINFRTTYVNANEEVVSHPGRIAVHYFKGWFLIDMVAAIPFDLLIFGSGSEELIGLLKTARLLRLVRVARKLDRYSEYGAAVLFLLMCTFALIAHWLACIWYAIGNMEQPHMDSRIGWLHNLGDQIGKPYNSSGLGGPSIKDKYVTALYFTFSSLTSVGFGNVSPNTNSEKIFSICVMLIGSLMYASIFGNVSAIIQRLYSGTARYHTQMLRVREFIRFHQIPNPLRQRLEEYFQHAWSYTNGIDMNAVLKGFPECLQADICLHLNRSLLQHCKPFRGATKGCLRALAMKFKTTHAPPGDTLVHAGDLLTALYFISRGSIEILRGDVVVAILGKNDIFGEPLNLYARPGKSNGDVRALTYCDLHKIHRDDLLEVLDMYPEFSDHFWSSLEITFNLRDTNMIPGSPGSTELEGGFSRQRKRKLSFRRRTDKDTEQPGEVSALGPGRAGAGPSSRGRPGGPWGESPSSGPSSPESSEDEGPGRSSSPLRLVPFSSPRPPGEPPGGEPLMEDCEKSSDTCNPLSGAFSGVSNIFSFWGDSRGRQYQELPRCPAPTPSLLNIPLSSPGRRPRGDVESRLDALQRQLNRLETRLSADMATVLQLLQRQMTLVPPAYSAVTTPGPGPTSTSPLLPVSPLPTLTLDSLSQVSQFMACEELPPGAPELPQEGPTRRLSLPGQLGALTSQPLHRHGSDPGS

SMILES | hERG current change (%, negative = inhibition) at 10uM
Cc1cc(C)n2cc(CSc3ccc(Cl)cc3)nc2n1 | -64.9%
O=C(NCCc1ccc(Cl)cc1)c1ccc(CS(=O)Cc2ccc(Cl)cc2)o1 (stereo not shown) | -39.8%
O=S1(=O)N=C(N(CCO)/N=C/c2ccc(Cl)cc2)c2ccccc21 | 4.3%
C#CC[N+](C)(C)CC#Cc1ccc(C)cc1.[Br-] | 6.33%
COc1ccccc1NC(=O)CCS(=O)(=O)c1cc2c(cc1Cl)NC(=O)CO2 | 1.94%
O=c1cc(CO)occ1OCc1cccc(F)c1 | -9.93%
O=C(NCCCN1CCN(c2cccc(Cl)c2)CC1)c1cccc(N2CCCC2=O)c1 | -38%
N#CC[n+]1cc(-c2ccc(Cl)cc2)n2c1CCC2.[Cl-] | 5.21%
CN(CC(=O)Nc1ccccc1Cl)C(=O)c1ccc(N2CCCCCC2)c([N+](=O)[O-])c1 | -20.2%
Cc1cc(C)n(CC(=O)NNC(=O)COc2ccc(Cl)cc2Cl)n1 | 3.06%
CN(Cc1ccccc1)Cc1nc2c(c(=O)n(C)c(=O)n2C)n1CCCc1ccccc1 | -50.3%
Cc1ccc(C2N(c3ccc(Cl)cc3)C(=O)N3CCCN23)cc1 (stereo not shown) | -1.05%
COc1ccccc1-n1cnnc1SC(C)C(=O)Nc1cccc([N+](=O)[O-])c1 (stereo not shown) | -8.19%
COc1cc(OC)c(OC)cc1CNCCc1cccc(F)c1.O=C(O)C(=O)O | -15.2%
Cc1nc(NC(=O)CSc2cc(C)c3ccccc3n2)c(Cl)cc1Cl | 5.23%
CC1CC(C)CN(CC(O)COC2CC(C)CC(C)(C)C2)C1.Cl (stereo not shown) | -32.3%
CCOc1ccc(NC(=O)CN2CCN(S(=O)(=O)c3ccc(Cl)cc3)CC2)cc1 | -9.26%
CCC(Sc1nc(N)c(NC(=O)c2ccc(Br)o2)c(=O)[nH]1)C(=O)O (stereo not shown) | 15.4%
CCS(=O)(=O)N1CCN(S(=O)(=O)c2ccc(F)cc2)CC1 | -18.4%
COc1ccc(NC(=O)CN(C)C(=O)CN2C(=O)NC3(CCCCC3)C2=O)cc1 | 3.29%
CNC(=O)CSc1nc2nn(-c3ccccc3)c(=O)c-2c2n1CCCCC2 | -37.2%
O=C(NCCc1ccccc1)/C(=N\O)c1ccccc1 | 7.7%

SMILES | hERG current change (%, negative = inhibition) at 10uM
O=C(c1ccc(Br)o1)N1CCN(c2ccccc2F)CC1 | -4.94%
O=C(NCc1ccccc1)/C(=C/c1ccc([N+](=O)[O-])cc1)NC(=O)c1ccco1 | -62.7%
CN1CCN(C2=Nc3ccccc3Oc3ccc(Cl)cc32)CC1.O=C(O)CCC(=O)O | -6.25%
CN(CC(=O)Nc1ccccc1Br)C(=O)CNC(=O)c1ccc(Oc2ccccc2)cc1 | -17.8%
c1ccc(-n2c(Sc3cnccn3)nnc2-c2cccs2)cc1 | -33.3%
CC(C)(C)c1ccc(CS(=O)CC(O)CO)cc1 (stereo not shown) | 19.3%
O=C(Nc1cccc(Cl)c1)N1CCN2C(=O)c3ccccc3C12c1ccccc1 (stereo not shown) | -24.3%
Cc1ccc(NC(=O)c2cc([N+](=O)[O-])ccc2NCc2cccnc2)cc1Cl | -41.7%
COc1ccc(C(=O)CSc2ccc(-c3ccco3)nn2)cc1 | -78.1%
Cc1nc2cc(NC(=O)Nc3ccc(Br)cc3)ccc2o1 | 9.81%
Cc1c(C(=O)NCC(c2ccco2)N(C)C)oc2c(Cl)cccc12 (stereo not shown) | -36.9%
Cc1cc(C)cc(NC(=O)CSc2nnc(-c3ccccc3)n2N)c1 | 6.38%
Cc1ccc2nc(CSc3nnc(-c4ccco4)n3-c3ccccc3)cc(=O)n2c1 | -21.1%
O=C(CSc1nc(=O)n(CCCN2CCOCC2)c2c1CCCC2)Nc1cccc(Cl)c1 | -62.2%
COC(=O)c1ccc([C@@H]2C[C@H]3CN(Cc4cccnc4)C(=O)[C@]34CCCN24)cc1 | -1.19%
CN(CC(=O)NCCc1ccccn1)S(=O)(=O)c1ccc(Cl)cc1 | -17%
CC1CCN(CCCNC(=O)C2CCC(CNS(=O)(=O)c3ccccc3)CC2)CC1 (stereo not shown) | 5.02%
CC(C)[C@H](NC(=O)c1ccco1)C(=O)NC12CC3CC(CC(C3)C1)C2 | -5.81%
Cc1ccc(S(=O)(=O)N2CCC(=O)N(C(COCc3ccc(Cl)cc3)C(C)C)CC2)cc1 (stereo not shown) | -51.7%
Cc1ccc(CN2CCN(Cc3ccc(O)cc3)CC2CCO)o1 (stereo not shown) | -7.85%
CCN1CC(CNCc2cn(-c3ccc(OC)cc3)nc2-c2ccccc2Cl)CC1=O (stereo not shown) | -24.4%
CCCCCCCCS(=O)C1CCS(=O)(=O)C1 (stereo not shown) | 4.04%

SMILES | hERG current change (%, negative = inhibition) at 10uM
COc1ccc(/C=N/NC(=O)C(C)Sc2ccccn2)cc1[N+](=O)[O-] (stereo not shown) | -7.8%
Cc1nc2cc(NC(=O)Nc3cccc4ccccc34)ccc2n1C | 2.53%
Cc1cc(N2CCN(Cc3nc(-c4ccc(Cl)cc4)oc3C)CC2)cc(C)n1 | -68.8%
Cn1nnnc1SC1CC(=O)N(c2ccccc2)C1=O (stereo not shown) | 2.48%
O=C(c1ccc(F)cc1)c1cn(Cc2ccc(F)cc2)c2cc3c(cc2c1=O)OCCO3 | -71.1%
CCn1c(/C=C/N(C(C)=O)c2ccccc2)[n+](CC)c2ccc(Cl)cc21.[I-] | 2.3%
O=C(COC(=O)c1cccc(-n2cnnn2)c1)c1ccccc1 | -4.63%
CC(=O)c1cccc(NC(=O)CSc2ccc(-c3ccco3)nn2)c1 | 1.79%
COc1ccccc1C(=O)NC(CCSC)C(=O)N1CCN(C(C)=O)CC1 (stereo not shown) | -0.345%
CCN(CC)CCCNC(=O)c1cc2c(-c3ccc(Cl)cc3)nn(C)c2s1 | -59.9%
CCN(c1cccc(C)c1)S(=O)(=O)c1ccc2c(c1)NC(=O)CS2 | -7.28%
CN(CC(=O)Nc1ccccc1Br)C(=O)c1cc(S(=O)(=O)N(C)C)ccc1N1CCCC1 | -8.64%
CCOC(=O)CN(C(=O)COc1nc(-c2ccccc2)cc(C)c1C#N)c1ccc(F)cc1 | 1.18%
COc1cc(CN2CCN(Cc3ccccc3C(F)(F)F)CC2)cc(OC)c1OC.O=C(O)C(=O)O | -8.28%
N#Cc1c2c(c(Nc3ccccc3)n3c1nc1ccccc13)CCC2 | 19.5%
O=C(Cn1c(CO)nc2ccccc21)NCCc1ccccc1 | -3.08%
c1ccc2c(CSCCc3ccncc3)cccc2c1 | -17.6%
O=C(CN1CCN(c2ccc(Cl)cc2[N+](=O)[O-])CC1)N1CCOCC1 | -33.6%
CC(C)n1cc(CN2CCC(C(=O)Nc3cccc(-c4cscn4)c3)CC2)cn1 | -32.8%
CCC(=O)N1CCN(c2ccc(NC(=O)c3cc4ccccc4o3)cc2Cl)CC1 | -67.7%
Cc1cc(Nc2ccccc2)c2c([N+](=O)[O-])cc(C)c(C)c2n1 | -9.29%
N#Cc1ccc(Cn2cc(C(=O)c3ccco3)c3ccccc32)cc1 | -76.7%

SMILES | hERG current change (%, negative = inhibition) at 10uM
CCN1C(c2ccc(F)cc2)=CS/C1=C(\C#N)c1nnc2n1-c1ccccc1SC2 | -58.9%
Cc1oc2c(CN3CCCCC3C)c(O)ccc2c(=O)c1-c1ccccc1 (stereo not shown) | -27.6%
Cc1ccc(NCC(=O)N/N=C/c2ccc(OC(=O)c3ccco3)cc2)cc1 | 1.76%
CC(=O)c1ccc(-c2ccc(C(=O)NCC3CCCO3)o2)cc1 (stereo not shown) | -50.5%
O=C(CSc1nc2ccsc2c(=O)n1Cc1ccccc1)NCC1CCCO1 (stereo not shown) | -25.7%
CCOc1cc(C(=O)N2CCC(CC3CC(c4cccc(Br)c4)=NO3)(C(=O)NCC3CCCCC3)CC2)cc(OCC)c1OCC (stereo not shown) | 4.14%
O=C(CNC(=O)c1ccc(Cl)cc1)c1ccc(Cl)cc1 | 7.28%
COc1cc(OC)c(C2Nc3cccc4cccc(c34)N2)c(OC)c1 | 6.67%
Nn1c(Cc2ccccc2F)nnc1SCCOc1ccc(Cl)cc1 | -14.1%
O=C1CCC(C(=O)N2CCN(c3ccccc3Cl)CC2)CN1CC1CCCCC1 (stereo not shown) | -72.2%
COc1cccc(-c2nc(CS(=O)(=O)CC(=O)NCCc3ccccc3)c(C)o2)c1 | 0.232%
CCOC(=O)C1(CCc2ccccc2)CCN(C(=O)C2CCOCC2)CC1 | -53.1%
CCc1nc(N2CCN(C(=O)c3ccco3)CC2)c(C#N)c2c1COC(C)(C)C2 | -52.1%
Cc1ccc(NS(=O)(=O)c2ccc(C(=O)N3CC(C)OC(C)C3)cc2)cc1 (stereo not shown) | 14.2%
O=[N+]([O-])c1ccc(Cl)cc1CN1CCCCCC1 | -3.36%
COc1ccc([N+](=O)[O-])cc1NC(=O)COC(=O)/C=C/c1ccco1 | 1.54%
Cc1ccc(S(=O)(=O)NC(=NCC(=O)O)c2ccccc2)cc1 | 2.94%
Cc1noc(C)c1COc1ccccc1C(=O)NCCc1ccc(Cl)cc1 | -20.8%
Cc1c(C(=O)NC2CCN(Cc3ccccc3)C2)oc2ccc(Br)cc12 (stereo not shown) | -61.8%
CCCC(=O)N1CCN(c2ccc(NC(=O)c3cc4ccccc4o3)cc2)CC1 | -13.4%
Cn1c(CCNC(=O)c2cccs2)nnc1SCC(=O)Nc1nc(-c2ccccc2)cs1 | -7.06%
CCOc1cccc(CN2CCCC(C(=O)c3cc(Cl)ccc3OC)C2)c1O (stereo not shown) | -64.3%

— article PMC4336329 (PLoS ONE, 2015)
